Hit rate of the full screen: of about 5,500 compounds, about 2,000 (36%) were called active. Another 18% or so got no clear call; they are omitted. Rule as the data show it: active = normalized growth mostly below about 0.91 (no sharp cut-off); inconclusive = no clear call, values can overlap the other calls; inactive = mostly above about 0.92. The list shows a part of the results.
Assay: chemical genetic growth profiling, strain panel (AID 1159580);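 also: tested at 20 µM; growth read once vehicle control cultures reached saturation at 30 °C; 1 = growth at the plate median or of vehicle wells; lower values mean less growth of the strain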
Conditions: S. cerevisiae deletion strains, growth OD
[1] = locus YHR030C, strain SLT2, hits give low values
[2] = locus YHR079C, strain IRE1, hits give low values
[3] = locus YJL095W, strain BCK1, hits give low values
[4] = locus YJR066W, strain TOR1, hits give low values
[5] = locus YLR113W, strain HOG1, hits give low values
[6] = locus YNL183C, strain NPR1, hits give low values
[7] = locus YOR231W, strain MKK1, hits give low values
[8] = locus YPL256C, strain CLN2, hits give low values

Measured: normalized growth

COc1ccc(-c2cc(=O)c3c(OC)c(OC)c(OC)cc3o2)cc1OC
inactive: [1] 1.03 | [2] 1.02 | [3] 0.974 | [4] 0.99 | [5] 0.968 | [6] 0.936 | [7] 1.02 | [8] 1

COc1ccc(-c2cc(=O)c3c(OC)c(OC)c(OC)c(OC)c3o2)cc1OC
inactive: locus YAL021C, strain ccr4, hits give low values 1 | locus YAL026C, strain drs2, hits give low values 1 | locus YAL030W, strain snc1, hits give low values 0.999 | locus YBL061C, strain skt5, hits give low values 1 | locus YBR009C, strain hhf1, hits give low values 1.02 | locus YBR023C, strain chs3, hits give low values 1.01 | locus YBR171W, strain sec66, hits give low values 1 | locus YBR231C, strain swc5, hits give low values 0.997 | locus YBR279W, strain paf1, hits give low values 0.998 | locus YCL011C, strain gbp2, hits give low values 0.988 | locus YCL016C, strain dcc1, hits give low values 0.993 | locus YCL069W, strain vba3, hits give low values 1.02 | locus YCR088W, strain abp1, hits give low values 0.996 | locus YDL005C, strain med2, hits give low values 1 | locus YDL040C, strain nat1, hits give low values 0.999 | locus YDR001C, strain nth1, hits give low values 0.991 | locus YDR069C, strain doa4, hits give low values 1.01 | locus YDR137W, strain rgp1, hits give low values 1.03 | locus YDR159W, strain sac3, hits give low values 0.96 | locus YDR195W, strain ref2 0.952 | locus YDR297W, strain sur2, hits give low values 0.986 | locus YDR334W, strain swr1, hits give low values 1.01 | locus YDR335W, strain msn5, hits give low values 1.02 | locus YDR392W, strain spt3, hits give low values 1.01 | locus YEL003W, strain gim4, hits give low values 1.01 | locus YEL037C, strain rad23, hits give low values 0.997 | locus YEL061C, strain CIN8 (second series), hits give low values 0.999 | locus YER015W, strain faa2, hits give low values 0.992 | locus YER016W, strain bim1, hits give low values 0.993 | locus YER111C, strain swi4, hits give low values 1 | locus YER155C, strain BEM2 (second series), hits give low values 0.996 | locus YFR010W, strain ubp6, hits give low values 1.02 | locus YGL167C, strain pmr1, hits give low values 1.01 | locus YGL173C, strain kem1, hits give low values 1.01 | locus YGL227W, strain vid30, hits give low values 0.985 | locus YGL240W, strain doc1, hits give low values 0.994 | locus YGL253W, strain hxk2, hits give low values 0.994 | locus YHR013C, strain ard1, hits give low values 0.973 | locus YHR027C, strain rpn1, hits give low values 1 | [1] 1.01 | [2] 1.01 | locus YHR142W, strain chs7, hits give low values 1.01 | locus YJL092W, strain hpr5, hits give low values 0.996 | locus YJL095W, strain BCK1 (second series), hits give low values 0.992 | [3] 0.963 | locus YJL115W, strain asf1, hits give low values 0.988 | locus YJL129C, strain trk1, hits give low values 1.01 | locus YJL154C, strain vps35, hits give low values 0.983 | locus YJL164C, strain tpk1, hits give low values 1 | locus YJL166W, strain qcr8, hits give low values 0.998 | [4] 0.976 | locus YKL160W, strain elf1, hits give low values 0.997 | locus YKR026C, strain gcn3, hits give low values 0.997 | locus YKR091W, strain srl3, hits give low values 0.996 | locus YLL001W, strain dnm1, hits give low values 0.996 | locus YLL026W, hits give low values 0.991 | locus YLL041C, strain sdh2, hits give low values 0.991 | locus YLR027C, strain aat2, hits give low values 1 | [5] 0.941 | locus YLR221C, strain rsa3, hits give low values 0.996 | locus YLR258W, strain gsy2, hits give low values 1.01 | locus YLR262C, strain YPT6 (second series), hits give low values 1.04 | locus YLR320W, strain mms22, hits give low values 1 | locus YLR342W, strain FKS1, hits give low values 0.998 | locus YLR357W, strain rsc2, hits give low values 0.957 | locus YLR370C, strain arc18, hits give low values 0.988 | locus YLR384C, strain iki3, hits give low values 0.981 | locus YML120C, strain ndi1, hits give low values 1.01 | locus YMR058W, strain fet3, hits give low values 0.995 | locus YMR125W, strain sto1, hits give low values 1 | locus YMR129W, hits give low values 0.994 | locus YMR205C, strain PFK2, hits give low values 1.02 | locus YMR231W, strain pep5, hits give low values 1 | locus YNL071W, strain lat1, hits give low values 0.998 | [6] 0.926 | locus YNL209W, strain ssb2, hits give low values 1 | locus YNL248C, strain rpa49, hits give low values 0.995 | locus YNL322C, strain KRE1 (second series), hits give low values 0.994 | locus YNR049C, strain mso1, hits give low values 1.01 | locus YOR001W, strain rrp6, hits give low values 0.982 | locus YOR070C, strain gyp1, hits give low values 0.988 | locus YOR080W, strain dia2, hits give low values 0.989 | locus YOR083W, strain WHI5, hits give low values 1 | locus YOR106W, strain vam3, hits give low values 1.01 | [7] 1.02 | locus YOR265W, strain rbl2, hits give low values 1.02 | locus YOR270C, strain vph1, hits give low values 1.07 | locus YOR290C, strain snf2, hits give low values 0.988 | locus YPL051W, strain arl3, hits give low values 0.974 | locus YPL078C, strain atp4, hits give low values 0.985 | locus YPL106C, strain sse1, hits give low values 0.962 | locus YPL240C, strain hsp82, hits give low values 1 | [8] 0.991

Source: PubChem BioAssay AID1159580 (chemical genetic matrix, 2015)
